Laboratory results taken from PubChem BioAssay (NCI).
Compounds without any hit were thinned out: in the full panel of roughly 79,000, 15% have a hit. Cut-off read from the data, not from the text of the source: active = growth inhibition above about 70%; inactive = the rest.

Columns and labels:
[1] = NCI Yeast Anticancer Drug Screen. Data for the rad50 strain (AID 155);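 note: 0% = growth of vehicle-only cultures of the same strain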; details: S. cerevisiae rad50 strain growth inhibition; at 50.0 µM; active compounds read high
Summary of the method: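 Growth of the mutant yeast was measured after compound exposure and referenced to vehicle-treated cultures.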

[2] = NCI Yeast Anticancer Drug Screen. Data for the mec2-1 strain (AID 157); details: S. cerevisiae mec2-1 strain, at 50.0 µM, active compounds read high
Summary of the method: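 Test agents were screened against the mec2-1 yeast strain, with defined DNA repair or cell cycle alteration. Growth was scored as inhibition against vehicle-only controls.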

[3] = NCI Yeast Anticancer Drug Screen. Data for the sgs1 mgt1 strain (AID 161);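 note: 0% = growth of cultures given vehicle only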; details: S. cerevisiae sgs1 mgt1 strain, at 50.0 µM, active compounds read high
Summary of the method: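 Read-out: growth inhibition vs vehicle controls. Cells: mutant yeast strain deficient in DNA damage repair.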

[4] = NCI Yeast Anticancer Drug Screen. Data for the cln2 rad14 strain (AID 165);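 note: 0% = growth equal to vehicle treated cultures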; details: S. cerevisiae cln2 rad14 strain, at 50.0 µM, active compounds read high
Summary of the method: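 Growth of compound-exposed yeast (cln2 rad14 genotype) measured and expressed as inhibition relative to vehicle.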

[5] = NCI Yeast Anticancer Drug Screen. Data for the bub3 strain (AID 167); details: S. cerevisiae bub3 mutant strain, at 50.0 µM, active compounds read high
Summary of the method: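 Whole-cell yeast assay. The mutant strain was incubated with compounds, and growth inhibition was determined by comparison with vehicle-treated cells.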

[6] = NCI Yeast Anticancer Drug Screen. Data for the mlh1 rad18 strain (AID 175); details: S. cerevisiae mlh1 rad18 strain growth inhibition; at 50.0 µM; active compounds read high
Summary of the method: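 In this whole-cell yeast screen, a strain with altered DNA damage repair is challenged with compound, and its growth is measured against matched vehicle-treated controls.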

Measured: growth inhibition

COC(=O)CC(C)N(c1ccc(OC)cc1)S(=O)(=O)c1ccc(C)cc1 (centres undefined)
inactive: [1] 18.4% | [2] 4.05% | [3] 14.3% | [4] -46% | [5] 17.6% | [6] 10.3%

CCCC(=O)Oc1ccc(C(=O)OC)cc1
inactive: [1] 8.4% | [2] -10.8% | [3] -11.9% | [4] -24.8% | [5] -16.4% | [6] 13.3%

Cc1cc(CN2CCCCC2)c(O)c(CN2CCCCC2)c1
inactive: [1] -4.3% | [2] -18.9% | [3] -13.4% | [4] -0.2% | [5] -29.4% | [6] -7.05%

NNc1cc(S(=O)(=O)O)cc(C(=O)O)c1O
inactive: [1] 14.5% | [2] 49% | [3] 31.4% | [4] -1.65% | [5] 42.1% | [6] 39.9%

O=C(OCc1ccccc1CN1CCOCC1)c1cccc(Cl)c1
inactive: [1] 13.8% | [2] -1.55% | [3] 17.3% | [4] -0.05% | [5] -6.25% | [6] 7.35%

CC(=O)OC(COC(c1ccccc1)(c1ccccc1)c1ccccc1)C(OC(C)=O)C(COC(c1ccccc1)(c1ccccc1)c1ccccc1)OC(C)=O (centres undefined)
inactive: [1] -25.9% | [2] -8.4% | [3] -22.5% | [4] -18.8% | [5] -6.6% | [6] -15.1%

CC1SC2(C(=O)Nc3ccccc32)N(c2ccc(O)cc2)C1=O (centres undefined)
inactive: [1] 6.25% | [2] -2.75% | [3] 9.45% | [4] 2% | [5] 7.9% | [6] 14.8%

Cc1ccc(N(CN2C(=O)CCC2=O)CS(=O)(=O)c2ccc(C)cc2)cc1
inactive: [1] -1.85% | [2] -8.6% | [3] -9.15% | [4] 21.4% | [5] -5.65% | [6] 0.8%

COc1cc(/C=C2\SC(=S)N(C=C3C(=O)NC(=O)NC3=O)C2=O)cc(OC)c1OC
inactive: [1] 7.5% | [2] -0.75% | [3] 19.1% | [4] 11.8% | [5] 7% | [6] 5.65%

CCOC(=O)c1c[nH]c2nc(N)ccc2c1=O
inactive: [1] -3.75% | [2] -0.2% | [3] 9.9% | [4] -16.4% | [5] -0.7% | [6] -5.4%

O=C(C1SCCCS1)N(O)c1ccccc1OCc1ccccc1
inactive: [1] -3.85% | [2] -37.6% | [3] -22.8% | [4] -14.5% | [5] 0.95% | [6] -19.8%

CN(C)S(=O)(=O)N1CCOCC1
inactive: [1] 9.3% | [2] -6.65% | [3] -1.15% | [4] 11.2% | [5] -2.8% | [6] 4.8%

C/C(=N/Nc1ccc([N+](=O)[O-])cc1[N+](=O)[O-])C(CC(C(=O)NCc1ccccc1)/C(C)=N\Nc1ccc([N+](=O)[O-])cc1[N+](=O)[O-])C(=O)NCc1ccccc1 (centres undefined)
inactive: [1] 5.25% | [2] -16.5% | [3] -0.1% | [4] -5.05% | [5] 21.1% | [6] 11.8%

O=[N+]([O-])C[C@@]12O[C@]3(O)C4C5CC(C6C5C3C61)C42 (some centres undefined)
inactive: [1] 6.35% | [2] 10.5% | [3] 15.3% | [4] 2.7% | [5] 1.2% | [6] 8.05%

OCCN(Cc1ccccc1)C(c1ccccc1)C(O)c1ccccc1 (centres undefined)
inactive: [1] -2.8% | [2] 7.65% | [3] 24.2% | [4] 29.2% | [5] 1.7% | [6] 1.3%

COC(=O)C1=C(C)NC(C)=C(C(=O)OC)C1c1cccc(NO)c1
inactive: [1] 9.6% | [2] 16.4% | [3] 47.4% | [4] 24% | [5] 43.3% | [6] 2.85%

COCc1ccc(C(=O)Nc2c(N)ncnc2N)cc1
inactive: [1] 5.4% | [2] 13.7% | [3] -0.15% | [4] 0.9% | [5] 23.7% | [6] -0.1%

N#CC(c1ccc(Cl)cc1)c1cccc(C(C#N)c2ccc(Cl)cc2)n1 (centres undefined)
inactive: [1] 28.9% | [2] 13.6% | [3] 38% | [4] 32.1% | [5] 38.4% | [6] 25.3%

c1ccc(CC2(c3ccccc3)OCc3ccccc32)cc1 (centres undefined)
inactive: [1] 6% | [2] 12.2% | [3] 17.6% | [4] 15.4% | [5] -2.2% | [6] 20.5%

CCCCC(Nc1nncs1)Nc1nncs1
inactive: [1] -8.9% | [2] -18% | [3] 9.85% | [4] 3.7% | [5] 11.3% | [6] 2.6%

NCCNC(=O)CCC(CN(CC(=O)O)CC(=O)O)N(CC(=O)O)CC(=O)O (centres undefined)
inactive: [1] 42.8% | [2] 69.7% | [3] 44% | [4] 57% | [5] 39% | [6] 42.7%

CC(C)(C)OC(=O)C(C1NC2C(=O)OCC2(CO)S1)N1C(=O)c2ccccc2C1=O (centres undefined)
inactive: [1] 38.6% | [2] -1.65% | [3] 25.9% | [4] -6.35% | [5] -1.75% | [6] 12.5%

N#CC1(N)c2ccccc2-c2ccccc21
inactive: [1] 34.8% | [2] 1.95% | [3] 3.4% | [4] 9.65% | [5] 3.65% | [6] 4.8%

c1ccc(C2=NC3(CCCCC3)N=C2c2ccccc2)cc1
inactive: [1] 27.1% | [2] 12.3% | [3] 6.6% | [4] -32% | [5] 21.2% | [6] 25.1%

CCCCCC(O)c1ccccc1 (centres undefined)
inactive: [1] 22.7% | [2] -15.1% | [3] 11.2% | [4] -6.8% | [5] -7.1% | [6] 17.5%

CC(=O)Nc1ccc(O)c(C(=O)O)c1
inactive: [1] -8.6% | [2] 7.3% | [3] -8.55% | [4] -6% | [5] 24.1% | [6] -24.4%

C=C1C(=O)O[C@@H]2/C=C(\C)CC/C=C(/C)CC[C@@H]12
inactive: [1] 45.8% | [2] 52.2% | [3] 61.6% | [4] 32.8% | [5] 54.4% | [6] 58.1%

CCCCCCCCCCCCCCCC(=O)Oc1ccc(/C(CC)=C(/CC)c2ccc(OC(=O)CCCCCCCCCCCCCCC)cc2)cc1
inactive: [1] 16.1% | [2] -8.1% | [3] 8.55% | [4] 1.85% | [5] 8.65% | [6] 4.25%

O=C1c2ccccc2C(=O)c2c(O)c3c(c(O)c21)CCCC3
inactive: [1] -14.4% | [2] 7.55% | [3] -1.05% | [4] -9.65% | [5] 1.95% | [6] 5.7%

Nc1ccc(S(=O)(=O)O)c(N)c1
inactive: [1] 10.2% | [2] 9.05% | [3] -3.5% | [4] -0.3% | [5] 13.1% | [6] 3.95%

CCOc1snc(C(Cl)(Cl)Cl)c1Cl
inactive: [1] 9.7% | [2] 15.3% | [3] 5.05% | [4] 18% | [5] 22.3% | [6] 8.2%

CCCCCC(C)(O)CC(C)(C)C (centres undefined)
inactive: [1] -3.15% | [2] 5.75% | [3] 0.55% | [4] -7.95% | [5] 2.2% | [6] 34.8%

Cc1cc(N)cc(C)n1
inactive: [1] 22.9% | [2] 28.6% | [3] -14.8% | [4] 0.7% | [5] 11.7% | [6] 11.7%

Nc1ccc(C(=O)Nc2ccc(C(=O)Nc3ccc4c(O)cc(S(=O)(=O)O)cc4c3)cc2)cc1
inactive: [1] -6.3% | [2] -6.65% | [3] -4.6% | [4] -34.3% | [5] -4.7% | [6] 12.8%

Cc1c(Cl)c2ccccc2n1S(=O)(=O)c1ccccc1
inactive: [1] 38.1% | [2] -3.55% | [3] 31.2% | [4] 22.1% | [5] 10.5% | [6] 21.9%

Cn1cnc2ncnc(NCc3ccc(Cl)c(Cl)c3)c21
inactive: [1] -1.45% | [2] 18.9% | [3] -7.35% | [4] -21.2% | [5] 4.6% | [6] -25.1%

CC(CC(C)(C)C)C(=O)O (centres undefined)
inactive: [1] -4.05% | [2] -5.75% | [3] 2.55% | [4] 1.2% | [5] 6.85% | [6] 7.25%

c1ccc(C2SCc3nc4cc5ccccc5cc4n32)cc1 (centres undefined)
inactive: [1] -21.6% | [2] 6.4% | [3] 17.1% | [4] 12% | [5] -17% | [6] 16.8%

O=[N+]([O-])c1ccccc1Sc1ccc2c3c(cccc13)CN(CCCO)C2
inactive: [1] 66.3% | [2] 7.05% | [3] 47.6% | [4] 6.8% | [5] 7.15% | [6] 50.9%
